Source: the supplement of paper PMC10646978
± gives the standard deviation.

Assays:
Conditions in all cases: modulator concentration 10 µM
[1] = tested on: RAW-Dual (murine macrophage reporter line); assay: NF-kB reporter (SEAP) activity fold change vs agonist alone; higher = enhanced NF-kB activity
Outline: (§1)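 Overnight stimulation with a PRR agonist followed pre-incubation for 1 hour at 37 °C with compound at 10 μM final. This was done in RAW-Dual murine macrophage reporter cells seeded at 50 000 per well in 384-well plates. NF-κB (SEAP, QUANTI-Blue absorbance at 620 nm) and IRF (Lucia luciferase, QUANTI-Luc luminescence) were read from the supernatant. Each reporter's fold change relative to the mean agonist-only control on the same plate was averaged over replicate plates.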

[2] = tested on: RAW-Dual (murine macrophage reporter line); assay: IRF reporter (Lucia luciferase) activity fold change vs agonist alone; higher = enhanced IRF activity
Outline: as §1

[3] = tested on: RAW-Dual (murine macrophage reporter line); assay: viability score (confluency relative to resting cells, overnight) (fraction); higher = more viable, active = viable (0.7 or more)
Outline: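 Overnight exposure to 10 μM final compound was carried out on RAW-Dual macrophages in 384-well plates. IncuCyte software generated two confluency masks over all wells imaged with IncuCyte. The viability score gives confluency in relation to resting cells. A compound met the cutoff if each mask exceeded 70% of resting cells.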

[4] = agonist: CpG ODN 1826 0.5 ug/mL

Row | Structure (SMILES) | NF-kB reporter [1, 4] | NF-kB reporter ([1]; agonist: LPS 0.1 ug/mL) | NF-kB reporter ([1]; agonist: MPLA […]) | IRF reporter ([2]; agonist: 3'3'-cGAMP 10 ug/mL) | IRF reporter ([2]; agonist: LPS 0.1 ug/mL) | IRF reporter ([2]; agonist: MPLA […]) | viability score [3]
1 | CCOc1ccc(-c2cccc(NC(=O)c3c(F)cccc3F)c2)nn1 | 0.969 ± 0.043 | 1.06 ± 0.088 | 1.13 ± 0.061 | 0.861 ± 0.053 | 1.11 ± 0.21 | 1.23 ± 0.46 | 0.982 (active)
2 | O=[N+]([O-])c1ccc(CN2c3ccccc3C3=C(CCCC3)C23CCCCC3)cc1 | 0.959 ± 0.074 | 1.04 ± 0.08 | 0.936 ± 0.1 | 0.951 ± 0.057 | 1.33 ± 0.16 | 1.6 ± 0.27 | 1.03 (active)
3 | c1ccc(CCn2c3ccccc3c3nnc(SCCN4CCCCC4)nc32)cc1 | 0.232 ± 0.018 | 1.05 ± 0.061 | 1.02 ± 0.061 | 0.81 ± 0.075 | 1.57 ± 0.17 | 1.57 ± 0.11 | 1.01 (active)
4 | CC(C)(C)c1ccc(-c2nc(-c3cccc([N+](=O)[O-])c3)no2)cc1 | 1.06 ± 0.1 | 0.972 ± 0.091 | 0.964 ± 0.025 | 1.02 ± 0.071 | 1.01 ± 0.098 | 1.05 ± 0.17 | 0.995 (active)
5 | COc1ccc(-n2c(C)c([N+](=O)[O-])c3ccc(O)cc32)cc1 | 0.835 ± 0.15 | 1.26 ± 0.1 | 1.34 ± 0.17 | 0.393 ± 0.021 | 0.594 ± 0.089 | 0.601 ± 0.063 | 0.999 (active)
6 | Cc1ccc(N2CC(C(=O)NCC3CCCO3)CC2=O)cc1 (stereo unspecified) | 1.02 ± 0.082 | 0.97 ± 0.099 | 1.03 ± 0.037 | 1.03 ± 0.22 | 1.05 ± 0.051 | 1.17 ± 0.076 | 1 (active)
7 | CC1(C)CC(=O)C2=C(C1)OC(N)=C(C#N)C2c1ccccc1C(F)(F)F (stereo unspecified) | 1.01 ± 0.073 | 1.09 ± 0.074 | 1.06 ± 0.14 | 0.999 ± 0.059 | 1.22 ± 0.086 | 1.26 ± 0.29 | 0.994 (active)
8 | CN1CCN(c2ccc(-c3cccc(NC(=O)COc4ccc(Cl)cc4)c3)nn2)CC1 | 0.24 ± 0.029 | 0.966 ± 0.053 | 0.891 ± 0.021 | 0.572 ± 0.032 | 0.946 ± 0.057 | 0.966 ± 0.081 | 0.97 (active)
9 | COC(=O)C1C(=O)C(=CNc2ccccc2O)C(=O)CC1(C)C (stereo unspecified) | 1.66 ± 0.29 | 1.53 ± 0.13 | 2.44 ± 0.19 | 0.183 ± 0.011 | 1.19 ± 0.11 | 1.02 ± 0.14 | 0.557 (inactive)
10 | O=C(CCCCCCNC(=O)c1cnc(N(c2ccccc2)c2ccccc2)nc1)NO | 1.14 ± 0.067 | 0.318 ± 0.026 | 0.797 ± 0.15 | 0.954 ± 0.08 | 2.78 ± 0.69 | 3.16 ± 1 | 0.95 (active)
11 | Cc1cccc(C(=O)N2N=C(c3ccccc3)CC2(O)C(F)(F)F)c1 (stereo unspecified) | 1.29 ± 0.1 | 1.13 ± 0.062 | 1.46 ± 0.087 | 1.58 ± 0.049 | 3.2 ± 0.32 | 1.79 ± 0.12 | 0.254 (inactive)
12 | C1N2CN3CN1CN(C2)C3 | 1.07 ± 0.085 | 1.04 ± 0.054 | 1.03 ± 0.033 | 0.961 ± 0.055 | 0.958 ± 0.092 | 0.949 ± 0.076 | 1 (active)
13 | CCCCOC(=O)C1=C(C)NC2=C(C(=O)CCC2)C1c1cccc(C(F)(F)F)c1 (stereo unspecified) | 0.981 ± 0.1 | 1.01 ± 0.057 | 0.939 ± 0.058 | 0.993 ± 0.025 | 1.56 ± 0.28 | 1.15 ± 0.17 | 1.01 (active)
